697 NFkB inh = inhibitors of the PMA/ionomycin-induced NF-kB reporter in 697 B cells. 697 B-cell NF-kB luciferase reporter, 16 h. inhibition, % at 4 µM. 0.33% of 330,000 active. AID 435022; in the data active = inhibition above about 35%
H9c2 TAG inh = reduces triacylglycerol accumulation in H9c2 cells; Nile Red lipid (TAG) fluorescence; cells loaded with 200 µM oleic acid; inhibition, % at 12.5 µM; 0.66% of 230,000 active;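 active = pattern-corrected inhibition of lipid staining of at least 50% with the nuclear-stain viability signal not falling by more than 50%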;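 note: 0% = DMSO wells and 100% = triacsin C control wells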
Jurkat NFkB inh = inhibitors of the PMA/ionomycin-induced NF-kB reporter in Jurkat cells; 0.53% of 330,000 active; PMA/ionomycin-induced NF-kB luciferase reporter, luminescence; AID 435003; inhibition, % at 4 µM; in the data active = inhibition above about 50%
Gli-Sufu block = Gli-Sufu pathway antagonism; Sufu-KO-LIGHT fibroblasts, Gli luciferase reporter luminescence; inhibition, % at 5 µM; 0.74% of 340,000 active;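 active = inhibition above about 55%, limit read from the data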;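 note: 0% = DMSO-treated cells and 100% = wells with medium but no cells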
NR2F2 inh = inhibitors of human COUP-TFII (NR2F2). HEK293T NGFI-A luciferase reporter, luminescence. 0.7% of 370,000 active. inhibition, % at 8.6 µM;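 active = inhibition above a per-plate cutoff, mean inhibition of test wells between control levels plus 3 SD, cut at about 38% in these data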;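 note: cells cotransfected with COUP-TFII expression vector driving the NGFI-A reporter; 0% = median of COUP-TF2 test wells and 100% = reporter-only cells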
Target sequence (P24468 whole entry, looked up): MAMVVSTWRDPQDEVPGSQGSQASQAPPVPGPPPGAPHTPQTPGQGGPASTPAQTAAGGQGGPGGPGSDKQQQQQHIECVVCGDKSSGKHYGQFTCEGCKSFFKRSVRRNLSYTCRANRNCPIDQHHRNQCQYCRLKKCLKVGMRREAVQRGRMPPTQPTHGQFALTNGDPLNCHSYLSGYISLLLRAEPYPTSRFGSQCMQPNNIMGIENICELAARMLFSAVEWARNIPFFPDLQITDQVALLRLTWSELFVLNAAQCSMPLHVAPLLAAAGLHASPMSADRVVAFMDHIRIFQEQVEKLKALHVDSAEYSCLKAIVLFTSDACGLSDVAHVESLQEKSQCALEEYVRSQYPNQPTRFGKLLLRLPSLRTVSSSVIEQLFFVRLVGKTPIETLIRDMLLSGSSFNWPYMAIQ
H9c2 protect = modulators protecting cardiomyocytes from myocardial damage; H9c2 cardiomyocytes, H2O2 injury protection, ATPLite, 2 h; protection from H2O2 cell death, % at 20 µM; 0.63% of 360,000 active;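 active = compounds giving at least 50% protection of heart cells from peroxide-induced death in the single-dose screen, raw or plate-pattern-corrected value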;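 note: 0% = DMSO wells with peroxide and 100% = DMSO wells without peroxide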
Gal4-VP16 ctr = VP16 inhibition counter-screen for COUP-TFII; shares compounds with NR2F2 inh; HEK293 Gal4-VP16 luciferase reporter, luminescence; inhibition, % at 8.5 µM; 25% of 2,500 active; AID 687007; in the data active = inhibition above about 13%
NR2F2 inh conf = confirmation of human COUP-TFII (NR2F2) inhibitors; shares compounds with NR2F2 inh; HEK293 NGFI-A luciferase reporter, luminescence; inhibition, % at 8.5 µM; 45% of 2,500 active;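 active = mean inhibition over three repeats above a set limit taken from the earlier primary screen, cut at about 38% in these data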;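 note: 100% = cells given the luciferase reporter alone without the COUP-TF2 vector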
Active calls of the source: *; · = not tested or not shown. An excerpt weighted towards active compounds, which were near 2.6% of everything screened.

SMILES | 697 NFkB inh | H9c2 TAG inh | Jurkat NFkB inh | Gli-Sufu block | NR2F2 inh | H9c2 protect | Gal4-VP16 ctr | NR2F2 inh conf
CCN(CC)C(=O)Cn1c2ccccc2c2nc3n(c(=O)c21)CCS3 | · | · | · | · | 3 | · | · | ·
COc1cccc(C(=O)Nc2cc3c(cc2N2CCCC2)n(C)c(=O)n3C)c1 | 10 | · | 5 | 9 | -6 | -1 | · | ·
COc1ccc(N(C(=O)c2ccco2)C(C(=O)NC2CCCCC2)c2cccs2)cc1OC (stereo not drawn) | 18 | -15 | -8 | -101 | -3 | 2 | · | ·
c1ccc(Cn2ccc3ccc(-c4ccc5ccn(Cc6cccc(-c7ccsc7)c6)c5c4)cc32)cc1 | · | · | · | · | -4 | · | · | ·
CC(=O)c1ccc2c(c1)N(Cc1ccccc1Cl)C(=O)C(C)S2 (stereo not drawn) | · | -1 | · | · | 84* | 0 | 4 | 9
CCCCCCCCN1C(=O)[C@@H](CC(=O)N2CCN(C(=O)C3CC3)CC2)C[C@@]2(C(=O)OC)C1=C[C@H](C(C)(C)C)O[C@@H]2C | · | · | · | · | 15 | · | · | ·
O=S(=O)(c1cccs1)N1CCCc2nc(-c3ccc(F)cc3)ccc21 | · | · | · | · | -13 | · | · | ·
CN(C)C(CNC(=O)c1ccc(Cl)c(S(=O)(=O)N2CCCCCC2)c1)c1ccccc1 (stereo not drawn) | -20 | -3 | 20 | 24 | 63* | -12 | -1 | 35
Cc1ccccc1CN1CCCCC(NC(=O)c2ccc(-c3ccccc3)cc2)C1=O (stereo not drawn) | · | · | · | · | 57* | · | -15 | 41*
O=c1cc(-c2ccc(O)cc2)oc2ccc3ccccc3c12 | -34 | 13 | 12 | 4 | 55* | -24 | 14* | 46*
N#Cc1cccc(OC[C@@H](O)CN2CCC(C(O)(c3ccccc3)c3ccccc3)CC2)c1 | · | · | · | · | -11 | · | · | ·
CCOC(=O)c1cnc(-n2nc(C)cc2C)nc1NC1CCCC1 | -46 | 45 | 8 | 18 | 44* | -7 | 7 | 56*
COCC(=O)OC1CCn2c1nc1c2C(=O)C(C)=C(NC(C)=O)C1=O (stereo not drawn) | · | 99 | · | 39 | 72* | -17 | 50* | 74*
O=C(Cn1nnc(-c2ccncc2)n1)Nc1ccc(Oc2ccccc2)cc1 | · | · | · | · | 2 | · | · | ·
CCc1nc2ccc(C(=O)Nc3ccc(NC(C)=O)cc3)cn2c1N(C)C(=O)Cc1ccccc1 | · | 1 | · | · | 53* | 9 | -8 | 3
Cc1cccc(OCC(=O)Nc2ccc3c(c2)nc(CCN2CCN(c4ccccn4)CC2)n3C)c1 | -44 | · | 9 | 53 | 52* | -3 | 2 | 36
CC1CCN(C2=NC(=O)/C(=C/c3ccccc3F)S2)CC1 | -69 | · | -3 | 12 | 63* | -15 | -117 | -46
O=C(Cc1c[nH]c2ccccc12)Nc1ccc(Nc2cccnc2)c(-c2ccc(OC(F)(F)F)cc2)c1 | · | · | · | · | 13 | · | · | ·
CN(Cc1ccc(C(C)(C)C)cc1)C(=O)C1CCN(C(=O)Nc2ccccc2)CC1 | -13 | 37 | 11 | 11 | 15 | -5 | · | ·
N#Cc1ccc(-c2cccnc2)nc1SCC(=O)Nc1sc2c(c1C#N)CCC2 | -10 | · | 6 | 13 | · | -4 | · | ·
O=C(Nc1ccc(-c2cn3ccsc3n2)cc1)c1ccc(F)c(S(=O)(=O)N2CCOCC2)c1 | -51 | · | 29 | 11 | 47* | 43 | -22 | -13
CCOC(=O)N1CCC(N2Cc3cccc(C(=O)Nc4ccc(F)cc4)c3C2=O)CC1 | 1 | 33 | 14 | 15 | -6 | 19 | · | ·
COC(=O)[C@]12C[C@H](CC(=O)N3CCN(C(=O)c4ccco4)CC3)C(=O)N(Cc3ccc(Cl)cc3Cl)C1=C[C@H](C1CCCC1)O[C@@H]2C | · | · | · | · | -7 | · | · | ·
Cc1noc(C)c1NC(=O)Nc1ccc2c(c1)C(=O)N([C@@H](C)CO)C[C@@H](C)[C@H](CN(C)S(=O)(=O)c1ccc(F)cc1)OCCCC[C@H](C)O2 | · | · | · | · | -9 | · | · | ·
Cn1cccc1C(=O)N1CCN(S(=O)(=O)c2ccc(Cl)s2)CC1 | · | · | · | · | 3 | · | · | ·
COc1cc(C(=O)Nc2sc3c(c2C(=O)NCc2ccco2)CCCC3)cc(OC)c1OC | 26 | 41 | 9 | 17 | 9 | 31 | · | ·
O=C(/C=C/c1ccco1)Nc1cccc(S(=O)(=O)N2CCOCC2)c1 | -2 | · | -13 | 13 | 1 | 1 | · | ·
